Data as given in PubChem BioAssay (NCATS).
Results filed as inconclusive are left out. Where a call stands in place of a potency, no number is given. Activity calls are given as the source filed them. Calls follow the shape of the dose curve; as a rule, active = well fitted inhibition curve with a large enough effect; inconclusive = small, poorly fitted or top-dose-only effect; inactive = flat fitted curve, though single readings scatter.

Molecular target: Aldehyde dehydrogenase, mitochondrial (Homo sapiens) (UniProt P05091)
Assay: qHTS for Inhibitors of the Aldehyde Dehydrogenase Family (ALDH2) Primary screen (AID 2061308); also: nearly all actives have a fitted effect of over 55% in size
Conditions: ALDH2 enzyme inhibition qHTS, 1536-well; series mostly up to 56 µM

Row | SMILES | Potency
1 | Cc1ccc2nc3sc(C(=O)N4CCC(C(N)=O)CC4)cc3cc2c1 | inactive
2 | COc1ccccc1C(=O)N1CCc2cc(-c3nc(NC(=O)Cc4ccc5c(c4)OCO5)sc3C)ccc21 | inactive
3 | O=S(=O)(NC1CCN(S(=O)(=O)c2ccc3c(c2)OCCO3)CC1)c1c(F)cccc1F | inactive
4 | O=C1CCc2cc(Cl)c(S(=O)(=O)Nc3ccc(Cl)c(Cl)c3)cc2N1 | inactive
5 | Cc1cccc(NC(=O)c2cnn3c(C)cc(C)nc23)c1 | inactive
6 | COc1ccc(C2Nc3ccccc3C(=O)N2Cc2ccncc2)cc1COc1c(C)cc(NC(C)=O)cc1C (stereo not given) | inactive
7 | NC1(C(=O)NC(CCO)c2ccc(Cl)cc2)CCN(c2ncnc3[nH]ccc23)CC1 (stereo not given) | inactive
8 | COc1ccccc1-c1nc2ccccc2s1 | inactive
9 | N#CN/C(=N\c1nnc(-c2ccncc2)s1)Nc1ccc(F)c(C(F)(F)F)c1 | inactive
10 | O=C(CSc1nnc(-c2cccc(S(=O)(=O)N3CCCC3)c2)n1-c1ccccc1)Nc1ccc(Cl)cc1 | inactive
11 | Fc1cc(Nc2nc(-c3ccncc3)nc3ccccc23)ccc1-c1cccc(OC(F)(F)F)c1 | inactive
12 | COc1ccc(C2=Nn3c(nnc3-c3cccc(OC)c3OC)SC2)cc1OC | inactive
13 | FC(F)(F)c1ccc(CSc2nc3ncc(Br)cc3[nH]2)cc1 | inactive
14 | Cc1ccc(CNc2ccc(N3CCN(C(=O)OC(C)(C)C)CC3=O)cc2)cc1 | inactive
15 | CC1=C(C(=O)Nc2nc3ccccc3s2)C(c2nn(C)cc2Cl)N=C(Nc2nc3ccccc3o2)N1 (stereo not given) | inactive
16 | CCCn1c(-c2ccc(F)cc2)nc2c(NCCN(CC)CC)nc(C)nc21 | inactive
17 | C=C(C)C(=O)O[C@H]1[C@H]2C(=C)C(=O)O[C@@H]2C[C@@H](C)[C@@H]2O[C@@H]2C(=O)[C@](C)(O)[C@@H]1OC(=O)C(=C)C | inactive
18 | Cc1ccc(C)c(SC2=CS(=O)(=O)c3ccccc32)c1 | inactive
19 | CC(C)c1ccccc1-c1ncc(F)c(NCC2CCN(c3cnccn3)C2)n1 (stereo not given) | inactive
20 | O=C1CCCC2=C1C(c1[nH]ncc1Cl)N=C(Nc1nc3cc(F)ccc3o1)N2 (stereo not given) | inactive

Row | SMILES | Potency
21 | O=[S+]([O-])(Nc1ccc(C2CCNCC2)cc1)c1ccc(NCc2ccc(Cl)cc2O)cc1 | inactive
22 | N#Cc1nc(-c2cccc3ccccc23)oc1NC1COC1 | inactive
23 | CC1(C)CC[C@]2(C(=O)O)CC[C@]3(C)C(=CCC4[C@@]5(C)C[C@@H](O)[C@H](O)C(C)(C)C5CC[C@]43C)C2C1 (stereo not given in full) | inactive
24 | Cc1ccc(-c2nc3ccccc3[nH]2)cc1NC(=O)c1ccc(-c2cccc(Cl)c2)o1 | inactive
25 | C[C@@H](NC(c1ccc(F)cc1)c1ccc2cccnc2c1O)c1ccccc1 (stereo not given in full) | inactive
26 | O=C1CCCC2=C1C(c1ccncc1Br)N=C(Nc1nc3ccccc3o1)N2 (stereo not given) | inactive
27 | Cc1cc(NS(=O)(=O)c2ccc3c(c2)CCC(=O)N3)ccc1Cl | inactive
28 | Cc1cc(-c2nc(Nc3ccc(F)c(F)c3)c3ccccc3n2)cc(C)n1 | inactive
29 | O=C(OCC#CCSc1nnc(-c2cccc3ccccc23)o1)c1cccc(F)c1 | inactive
30 | COc1cccc(S(=O)(=O)N2CCN(S(=O)(=O)c3ccc4c(c3)OCCO4)CC2)c1 | inactive
31 | COc1ccc(Cl)cc1C(=O)Nc1nc(-c2ccccc2)cs1 | inactive
32 | O=C(Nc1nnc(-c2ccco2)o1)c1ccc(Br)cc1 | inactive
33 | c1ccc(OCc2nnc3n2N=C(c2ccccc2)CS3)cc1 | inactive
34 | O=[S+]([O-])(c1ccc2c(c1)OCCO2)N1CCN([S+](=O)([O-])c2ccccc2Br)CC1 | inactive
35 | Cc1cccc(-c2ccc3ncnc(NCc4cccc(F)c4)c3c2)c1 | inactive
36 | O=C(CNC(=O)c1ccc(Cl)cc1Cl)OC(C(=O)Nc1cc(C(F)(F)F)ccc1Cl)c1ccccc1 (stereo not given) | inactive
37 | O=C1CCCC2CC(Nc3nc4ccccc4o3)CC(c3ccccc3)C12 (stereo not given) | inactive
38 | COc1ccc(-c2nnc3n2N=C(c2ccc(OC)c(OC)c2)CS3)c(OC)c1 | inactive
39 | Cc1cc(C)nc(NC(=S)N2CCN(c3ccc([N+](=O)[O-])c4cccnc34)CC2)c1 | inactive
40 | CC(=O)Nc1oc(-c2cccc3ccccc23)nc1C#N | inactive
